# Screening results: PubChem, National Center for Advancing Translational Sciences (NCATS)
# This is a sample that favours compounds with a hit; in the whole collection about 6.1% have one here.
# D3 ag: qHTS of D3 Dopamine Receptor Agonist: qHTS; D(3) dopamine receptor (Homo sapiens), P35462; AID 652048, 2013; D3R DiscoveRx beta-arrestin cells, luminescence, 90 min; actives 0.58% (n = 410,000); max activation, %; in the data active = max activation above about 30%
#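 Agonist-mode cell screen: cells plated at 1500/well and incubated overnight at 37 °C, then exposed to library compounds for 90 min at 37 °C. Detection reagent was added for 30–60 min at room temperature, and luminescence was read.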
# D1 agonist: Allosteric Agonists of the Human D1 Dopamine Receptor: qHTS; D(1A) dopamine receptor (Homo sapiens), P21728; HEK293 T-REx D1 cells, calcium flux, agonist mode; activation, % at 2 µM; actives 1% (n = 360,000); AID 504660, 2011; in the data active = activation above about 30%
# Target sequence (P21728 whole entry, looked up): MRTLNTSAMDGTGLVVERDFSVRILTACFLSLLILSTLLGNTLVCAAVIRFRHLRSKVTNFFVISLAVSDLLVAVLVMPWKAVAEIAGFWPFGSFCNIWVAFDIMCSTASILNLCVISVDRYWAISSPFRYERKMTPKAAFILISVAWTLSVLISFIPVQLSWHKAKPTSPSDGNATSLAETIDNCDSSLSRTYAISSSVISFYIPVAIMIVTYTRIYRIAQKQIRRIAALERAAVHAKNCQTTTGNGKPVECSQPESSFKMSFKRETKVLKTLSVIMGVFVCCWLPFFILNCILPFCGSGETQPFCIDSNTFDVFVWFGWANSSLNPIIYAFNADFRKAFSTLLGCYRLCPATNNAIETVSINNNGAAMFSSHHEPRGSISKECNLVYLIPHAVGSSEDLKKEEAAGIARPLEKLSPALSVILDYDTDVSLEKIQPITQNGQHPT
#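 Agonism was scored from calcium flux recorded over 180 s (1 read/s) after pintool compound addition, following a 10-cycle baseline. Cells were inducible force-coupled HEK293 TREx D1, plated overnight at 30 C and loaded with no-wash calcium dye.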
# D1 potentiator: Potentiators of Human D1 Dopamine Receptor: qHTS; D(1A) dopamine receptor (Homo sapiens), P21728; HEK293 TREx D1 cells, calcium flux, dopamine EC20 potentiation; potentiation, % at 10 µM; actives 0.036% (n = 360,000); AID 504651, 2011; in the data active = potentiation above about 30%
# D1 antag: Antagonist of Human D 1 Dopamine Receptor: qHTS. D(1A) dopamine receptor (Homo sapiens), P21728. HEK293 TREx D1 cells, calcium flux, dopamine EC80; hits give low values. activity change, negative = inhibition, % at 10 µM. actives 3.2% (n = 360,000). AID 504652, 2011; in the data active = activity change below about -30%
#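 Antagonism measured as reduced calcium response to an EC80 dopamine addition following 180 s compound pre-read; cells were inducible HEK293 Trex D1 plated overnight at 30 C, read kinetically at 1 cycle/sec.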
# DRD3 antagonist: qHTS of D3 Dopamine Receptor Antagonist: qHTS; D3R cells, DiscoveRx beta-arrestin luminescence, antagonist mode; hits give low values; actives 2.5% (n = 360,000); AID 652054, 2013; D(3) dopamine receptor (Homo sapiens), P35462; max response, negative = inhibition, %; in the data active = max response below about -50%; inconclusive = no clear call, values can overlap the other calls
#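 Cells expressing the human receptor were seeded at 1500 cells/well, incubated overnight at 37 degrees C in 5% CO2, then exposed to library compounds with dopamine controls for 90 minutes at 37 degrees C before luminescent detection.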
# Hits are given with their value; n = inactive; u = inconclusive; x = no result shown.
SMILES,D3 ag,D1 agonist,D1 potentiator,D1 antag,DRD3 antagonist
CC1(C)CC(C(N)=S)CCO1 (stereo not given),n,n,n,-37.0,n
CCn1c(SCC(N)=O)nnc1-c1ccco1,n,n,n,n,n
CCOC(=O)c1ccc(NC(=O)c2ccc(OC(C)C)c(OC)c2)cc1,n,n,n,-32,n
COc1ccc([C@H]2CC(=O)C=C(c3ccc(OC(F)(F)F)cc3)C2)cc1,n,n,n,n,u
Cc1nn(-c2ccccc2)c2nc(N)c(C#N)c(-c3ccc(O)c(O)c3)c12,n,n,n,n,n
COC1=CC(=Cc2c(N)n3nc(CC(=O)N4CCOCC4)sc3nc2=O)C=C(OC)C1=O,n,191,n,n,n
O=C(c1ccc2c(c1)N(Cc1ccccc1)C(=O)c1ccccc1S2(=O)=O)N1CCOCC1,n,n,n,n,x
NC(=O)c1cccc(Nc2nc(C(N)COCc3ccccc3)cs2)n1 (stereo not given),n,x,x,x,-65
CC(=O)c1cccc(Nc2cc(C)nc3ccccc23)c1,n,n,n,n,n
O=C(c1ccc(Br)o1)N1CCN(Cc2ccc3c(c2)OCO3)CC1,n,n,n,n,-81
COC(=O)c1sc(NC(=O)c2c(-c3ccccc3)noc2C)nc1C,n,n,n,n,n
N#Cc1ccc(-c2csc(NC(=O)/C=C/c3cccs3)n2)cc1,n,n,n,-44.3,n
CC1CCN(CCCCOc2ccccc2Br)CC1,n,n,n,n,-54.1
O=C(CSc1nc2ccccc2c(=O)n1-c1ccc(F)c(Cl)c1)Nc1cccc(S(=O)(=O)N2CCOCC2)c1,n,n,n,n,u
Nc1ccc(CSc2ccc(Cl)cc2)c(Cl)c1,n,x,x,x,n
O=[N+]([O-])c1ccc(S(=O)(=O)N2CCN(Cc3ccco3)CC2)cc1,n,n,n,n,u
Cc1[nH]c2ccccc2c1C(=O)CN1C(=O)C(=O)N(CCC2=CCCCC2)C1=O,n,n,n,-32,n
CCCN1C(=O)/C(=C\C=C2/Sc3ccccc3N2CC)SC1=S,x,n,n,n,x
Oc1c(I)cc(Cl)c2cccnc12,n,n,n,n,-71.2
CN(C(=O)c1cccc(N2C(=O)C3CC=CCC3C2=O)c1)C1CCCCC1 (stereo not given),n,n,n,-30,n
Cc1nc(=O)c(-c2ccccc2)c(C)n1CCO,n,n,n,-37,n
CN(C(=O)c1ccccc1OCc1ccc(Cl)cc1)c1ccccc1,n,n,n,n,n
Nc1nc(N)c2cc(Sc3ccc(Cl)cc3)ccc2n1,n,x,x,x,n
COC(=O)c1scc(S(=O)(=O)C(C)(C)C)c1N,n,n,n,-37,n
Cc1ccccc1OCC(=O)NNC(=O)Cn1[nH]c(=O)c2ccccc2c1=O,n,x,x,x,n
SMILES,D3 ag,D1 agonist,D1 potentiator,D1 antag,DRD3 antagonist
CCCCOc1ccc(C(=O)NCC(=O)N2CCN(C/C=C/c3ccccc3)CC2)cc1,n,x,x,x,n
CCN(CC)S(=O)(=O)c1ccc2oc(SCc3ccc(F)cc3)nc2c1,n,n,n,-36,n
Cc1ccc2cc3cc(C(=O)NCCCN4CCc5ccccc5C4)oc3nc2c1,n,n,n,n,-55.4
Cc1cccc(NC(=O)CSc2nc(=O)n(CCN3CCOCC3)c3c2CCC3)c1,n,n,n,x,x
CCOC(=O)c1ccccc1NC(=O)CN(c1ccccc1OC)S(=O)(=O)c1ccc(C)cc1,n,n,n,n,x
COc1ccnc(CSC(N)=Nc2cccc(C(F)(F)F)c2)c1,n,n,n,n,-51
CCC(=O)N1CCc2cc(Br)cc(S(=O)(=O)N3CCN(c4ccccc4OC)CC3)c21,n,n,n,n,x
COc1ccccc1C1CCN(Cc2c(C)[nH]c3ccccc23)CC1,n,n,n,n,-88.6
Cc1ccc(C(=O)NC(C)CCc2ccccc2)cc1[N+](=O)[O-] (stereo not given),n,n,n,-62.2,n
CC(C)(C)C(=O)N1CCN(c2ccc(Cl)cc2[N+](=O)[O-])CC1,n,n,n,n,n
Cn1cccc1-c1cc(C(=O)N/N=C/c2ccccc2Cl)[nH]n1,n,n,n,n,-78
CCN(c1cccc(C)c1)S(=O)(=O)c1ccc2c(c1)CCN2C(C)=O,n,n,n,n,n
Fc1c(F)c(C(F)(F)F)c(F)c(F)c1N/N=C\c1cccs1,n,n,n,-34,n
CCOc1ccc(NC(=O)c2cccc3c(=O)c4c([nH]c23)CCCC4)cc1,n,n,n,n,x
Cc1cc2c(OCC(O)CN3CCCCC3)cccc2[nH]1 (stereo not given),n,n,n,n,n
COc1ccc(-c2c(-c3ccccc3)c(C(=O)C(=O)NCCCN(C)C)n3ccc4cc(OC)c(OC)cc4c23)cc1OC,n,n,n,-47.1,u
CCOC(=O)C1=C(C)OC(N)=C(C(=O)OCC)C1c1cccnc1 (stereo not given),n,n,n,-33,n
CCOc1ccc(S(=O)(=O)Nc2nc3ccccc3nc2-n2ccc(=NC(=O)c3cccs3)cc2)cc1,n,72.3,n,-32.6,n
CCOc1ccccc1CN1CCN(Cc2[nH]c3ccccc3c2C)CC1CCO (stereo not given),n,56,n,n,-53
COc1ccc(OCCN(C)Cc2ccccc2)cc1,n,n,n,n,u
Cc1ccc([C@@H]2CC=C(C(=O)O)[C@H](c3ccc(F)cc3)N2S(=O)(=O)c2ccc(C)cc2)cc1,n,n,n,n,-83
Cc1ccc(Nc2c(-c3ccc(N(C)C)cc3)nc3ccccn23)cc1,n,n,n,-30,x
O=[N+]([O-])c1ccc(N/N=C/C=C/c2ccco2)cc1,n,x,x,x,-57.2
COc1cccc(C(O)c2nc(-c3ccccc3C)cs2)c1 (stereo not given),n,x,x,x,n
OC[C@@H]1CN(Cc2ccccc2)C[C@H](n2ccc3c(N4CCCC4)ncnc32)O1,n,x,x,x,n
SMILES,D3 ag,D1 agonist,D1 potentiator,D1 antag,DRD3 antagonist
Cc1ccc(C(=O)OCC(=O)c2c[nH]c3ccccc23)cc1,n,n,n,n,n
CCC(C)(C)C1CCc2[nH]nc(C(=O)NN)c2C1 (stereo not given),n,n,n,n,n
CSc1nc(Nc2ccc(C)cc2C)cc(-c2ccccc2)n1,33,n,n,n,x
CN(C)CCn1c2c(c(SCC(=O)Nc3cccc(C(F)(F)F)c3)nc1=O)CCCC2,n,n,n,n,n
O=C(CN1CCN(Cc2ccc(Cl)cc2)C1=O)NCCCN1CCN(c2ccc(F)cc2)CC1,n,n,n,n,-66
Cc1cc(C)c(OCC(=O)Nc2ccccc2N2CCOCC2)c(C)c1,n,44,n,n,n
COc1ccc(C(=O)C2CCCN(Cc3cn[nH]c3-c3ccc(F)cc3)C2)cc1OC (stereo not given),n,n,n,n,n
